Compounds without any hit were thinned out: in the full panel of roughly 83,000, 20% have a hit.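 Note: values are percent growth. 100 is the growth of untreated cells, values between 100 and 0 indicate rising inhibition; between -100 and 0 indicates cell death.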 Values without a mark were called inactive. Activity calls are given as the source filed them. The calls were made as follows: active = growth percent below 10; inactive = the rest.
Assays:
Assay in all cases: NCI-60 one-dose screen, 48 h (100 = growth as untreated, 0 = no growth, -100 = all killed)
Settings in all cases: 10 µM unless noted
T-47D breast = tested on: T-47D breast
BT-549 breast = tested on: BT-549 breast
MDA-MB-435 melanoma = tested on: MDA-MB-435 melanoma
SW-620 colon = tested on: SW-620 colon
MCF7 breast = tested on: MCF7 breast
HCT-116 colon = tested on: HCT-116 colon
HCC-2998 colon = tested on: HCC-2998 colon
KM12 colon = tested on: KM12 colon

Structure (SMILES)	growth (T-47D breast)	growth (BT-549 breast)	growth (MDA-MB-435 melanoma)	growth (SW-620 colon)	growth (MCF7 breast)	growth (HCT-116 colon)	growth (HCC-2998 colon)	growth (KM12 colon)
O=S(=O)(NCCNc1nccc(-c2c(-c3ccc(F)c(O)c3)nc3occn23)n1)c1ccccc1	71.9%	80.8%	28.1%	63.5%	36.5%	22.6%	62.1%	52.6%
CCCCCCNC(=O)Oc1ccc(/C(=C(/CC)Cc2ccccc2)c2ccc(OCCN(CC)CC)cc2)cc1	56.1%	95.2%	60.9%	23.1%	10.1%	27.2%	59.5%	51.6%
CC1=NNC(=O)C1CCC(=O)N/N=C(\C)c1ccc2ccccc2c1 (stereo not given)	146%	118%	86.5%	103%	98.9%	92.7%	107%	98.9%
CCOc1cc(CNc2ccc(N3CCOCC3)c(C(=O)O)c2)ccc1OC	103%	108%	104%	98.5%	82.2%	119%	99.9%	100%
Clc1nc(Cl)c2ncn(CCOCCn3cnc4c(Cl)nc(Cl)nc43)c2n1	-53.9% (active)	-94.1% (active)	-90.1% (active)	-86.9% (active)	-48.9% (active)	-79.7% (active)	-87.5% (active)	-85.9% (active)
CC(=O)c1c[nH]c2ccc(-c3ccnc(Nc4ccc(NC(=O)c5cccc(F)c5)c(CN5CCOCC5)c4)n3)cc12	-5.6% (active)	-7.43% (active)	-6.37% (active)	0.335% (active)	-0.0693% (active)	2.26% (active)	1.41% (active)	-7.43% (active)
CCN(CC)CCCCCCNc1cc(OC)cc2cccnc12	92.5%	83.9%	17.8%	-64.5% (active)	20%	-54.4% (active)	84.1%	76%
C=C1C(=O)O[C@H]2[C@H]1CC/C(COC(=O)/C=C/c1c[nH]c3ccccc13)=C\CC[C@@]1(C)O[C@@H]21	-68.3% (active)	-69.6% (active)	-88.5% (active)	-74.7% (active)	-40.1% (active)	-83.8% (active)	-88.1% (active)	-51.6% (active)
COc1ccc(C(O)c2cc3c(N)c(C(=O)Nc4cccc(OC)c4)sc3nc2C)cc1 (stereo not given)	62.8%	26.5%	-9.54% (active)	19.9%	17.8%	5.98% (active)	5.05% (active)	2.91% (active)
Cn1/c(=N/NC(N)=S)ccc2ccccc21	52.9%	100%	99.8%	84.5%	37.4%	7.01% (active)	112%	103%
NC(=O)c1cccc(-c2cc(C(N)=O)ccc2Cl)c1	33.9%	57.9%	-27.6% (active)	21.1%	23.5%	25.4%	57.7%	30.8%
CC(=O)[C@@H]1CC[C@]2(C(=O)n3ccnc3)CC[C@]3(C)[C@H](CC[C@@H]4[C@@]5(C)Cc6c([nH]c7ccccc67)C(C)(C)[C@@H]5CC[C@]43C)[C@@H]12	78%	99.1%	101%	90.8%	71.9%	83.9%	109%	84.2%
Cc1c(C(=O)NO)sc2ncnc(Nc3ccc(NC(=S)Nc4ccccc4)cc3)c12	113%	106%	101%	105%	95.3%	105%	99.9%	102%
COc1ccc2c(c1)OC1=C(C(=O)OC1)C2c1cc(OC)c(OC)c(OC)c1 (stereo not given)	66.3%	34.5%	-38.5% (active)	23.2%	27.1%	19.3%	6.19% (active)	13.1%
COc1cnccc1-c1nc2ccc3[nH]ncc3c2c2c1CCCC2	68.4%	43.3%	13.2%	28.1%	43.5%	23.8%	58.4%	21.4%
